Experimental data published in PubChem BioAssay (NCATS).
Several values for one entry are separate records, joined by “and”; a condition that tells them apart may be missing. Equal entries are not always repeated. Records with an inconclusive call do not appear. Activity calls are given as the source filed them. Unless noted, the call rests on the fitted dose curve; in most records, active means well fitted curve in the direction sought with a large enough effect; inconclusive means small, poorly fitted or top-dose-only effect, or another doubt; inactive means no such curve, though single readings can be large; an effect the other way counts as inactive or inconclusive.

Columns and labels:
[1] = target: Peroxisome proliferator-activated receptor alpha (Homo sapiens) (UniProt Q07869); assay: qHTS assay for small molecule agonists of the peroxisome proliferator-activated receptor alpha (PPARalpha) signaling pathway (AID 651778); settings: PathHunter PPARalpha complementation, chemiluminescence, 6 h; max response: stronger effect = higher value; further: potency means the concentration at half of the fitted maximal effect; on max response: % of control where 0% means no effect
Outline: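 Chemiluminescence from complemented enzyme reported PPARalpha activation in cells after 6 hr of compound treatment at 37 C. The detection reagent was incubated for 60 min at room temperature, and compounds were scored as agonists.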

[2] = target: Nuclear receptor ROR-gamma (Homo sapiens) (UniProt P51449); assay: qHTS assay for small molecule antagonists of the retinoid-related orphan receptor gamma (ROR-gamma) signaling pathway (AID 651802);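 further: luciferase reporter luminescence driven by ROR response element; on the % scale 0 is the no-effect control and ±100 the full control effect; nearly all actives have a fitted effect of over 60% in size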
Outline: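 CHO cells with TET-inducible ROR-gamma and RORE-luciferase reporter, dosed then doxycycline-induced. After 16 h at 37C, One-Glo luminescence read; decreased signal indicates antagonism.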

[3] = target: Arylsulfatase A (Homo sapiens) (UniProt P15289); assay: qHTS screen for enhancers of Arylsulfatase A (ASA1): LOPAC Validation Assay (AID 720538)
Outline: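 SV40-transformed fibroblasts from an MLD patient (ASA-I179S) were treated with compound for 48 h at 37 C. They were then lysed with 0.5 mM pNCS substrate (final) for 14 h at room temperature and stopped with NaOH; signal read by fluorescence (Ex 525/Em 598 nm), with increase denoting enhanced activity.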

[4] = qHTS for compounds that reverse cellular toxicity of Amyloid beta (A-beta) peptide in yeast: LOPAC Validation Assay (AID 720559);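 further: plate controls were DMSO for no effect and equimolar ferric chloride plus clioquinol rescue for full effect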
Outline: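 Yeast expressing toxic A-beta grown with pinned compounds at 30 C for 48 hr. Growth measured as absorbance at 600 nm; data normalized to DMSO and to an equimolar FeCl3/clioquinol mixture as positive control.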

[5] = qHTS for Activators of Parkin Expression: LOPAC Validation Assay (NLuc Reporter) (AID 720572;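 further: 0% = DMSO and 100% = positive control compound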)
Outline: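 Parkin promoter-driven FLuc/NLuc neuronal reporter cells; 24 h plating, 7-pt dose response, 24 h at 37 C/5% CO2; FLuc then NanoLuc reagent, 10 min each, luminescence; DMSO/positive control normalized.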

[6] = qHTS for Activators of Parkin Expression: LOPAC Validation Assay (FLuc Reporter) (AID 720573;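 further: 0% = DMSO and 100% = positive control compounds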)
Outline: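 Neuronal cell line stably expressing FLuc/NLuc coincidence reporter under the Parkin promoter, 1,500 cells/well, dosed 24 h after seeding in 7-point series for 24 h at 37 C. FLuc luminescence read; normalized to DMSO and positive control (100%).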

[7] = qHTS assay for small molecule agonists of the antioxidant response element (ARE) signaling pathway measured by Nrf2-dependant transcriptional activity (AID 720636; active means well fitted curve in the direction sought with a large enough effect in the repeat runs; an effect the other way counts as inactive or inconclusive;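 further: HepG2 cells with an ARE-driven luciferase reporter; % of control where 0% means no effect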)
Outline: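 HepG2 ARE-luc reporter line, 1% dialyzed FBS; 6 hr attachment at 37 C, compound pinned in, 16 hr at 37 C/5% CO2; ONE-Glo, 30 min RT, luminescence read.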

[8] = qHTS assay for small molecule antagonists of the retinoid-related orphan receptor gamma (ROR-gamma) signaling pathway - cell viability counter screen (AID 720652; active means well fitted curve in the direction sought with a large enough effect in the repeat runs; an effect the other way counts as inactive or inconclusive;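 further: compound exposure lasted 16 hr before ATP read; on the % scale 0 is the no-effect control and ±100 the full control effect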)
Outline: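 CHO cells carrying TET-inducible ROR and RORE-luciferase reporter, plated 5 hr, then dosed with compound plus doxycycline. After 16 hr at 37 C, viability read as intracellular ATP by CellTiter-Glo luminescence.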

[9] = qHTS assay for small molecule agonists of the antioxidant response element (ARE) signaling pathway measured by Nrf2-dependant transcriptional activity - cell viability counter screen (AID 720653; active means well fitted curve in the direction sought with a large enough effect in the repeat runs; an effect the other way counts as inactive or inconclusive; further: on the % scale 0 is the no-effect control and ±100 the full control effect); settings: ARE-bla HepG2 viability, CellTiter-Glo ATP luminescence, 16 h; max response: stronger effect = lower value
Outline: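 Cytotoxicity counter screen: intracellular ATP quantified by CellTiter-Glo luminescence in the same ARE-bla HepG2 plates, after 16 h compound exposure and a 2 h beta-lactamase substrate step.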

[10] = target: T1, Hexokinase-4 (Homo sapiens) + Glucokinase regulatory protein (Homo sapiens) (UniProt P35557+Q14397); assay: qHTS assay for inhibitors of recombinant human GCK-GKRP interaction: Diaphorase-coupled assay (AID 743205)
Outline: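 Compounds pre-incubated 20 min with substrate, then 10 nM GST-GCK with 10 nM FLAG-GKRP added. GCK activity coupled via G6PDH and diaphorase to resorufin (5 mM glucose, 0.4 mM ATP, 0.15 mM NADP+, pH 7.6), read kinetically over 30 minutes at Ex 525/Em 590 nm.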

[11] = target: T1, Hexokinase-4 (Homo sapiens) + Glucokinase regulatory protein (Homo sapiens); assay: qHTS assay for inhibitors of recombinant human GCK-GKRP interaction: ADP-Glo assay (AID 743206);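 further: plate controls were DMSO plus enzyme for no effect and no enzyme for full effect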
Outline: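 GST-GCK and FLAG-GKRP (15 nM each in the dispensed mix, with 2 uM S6P) react with 0.4 mM ATP and 5 mM glucose (final) in Hepes pH 7.6 for 60 min at room temperature. ADP is measured by ADP-Glo luminescence.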

[12] = target: T1, Hexokinase-4 (Homo sapiens) + Glucokinase regulatory protein (Homo sapiens); assay: qHTS assay for inhibitors of recombinant human GCK-GKRP interaction: HTRF assay (AID 743207);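 further: 0% = DMSO with GCK present and -100% = DMSO wells lacking GCK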
Outline: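 HTRF binding of 5 nM GST-GCK and 5 nM FLAG-GKRP with 2 uM S6P in pH 7.1 Hepes buffer (MgCl2, KCl, DTT, Tween 20, BSA). Anti-FLAG XL665 and anti-GST donor added, 60 min at room temperature; 665/615 nm read, normalized to with- and without-GCK controls.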

[13] = qHTS Assay for Identifying Gametocytocidal Compounds (AID 743244);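 further: on the % scale 0 is the no-effect control and ±100 the full control effect; actives lower the fluorescent signal which means gametocytes are killed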; settings: P. falciparum 3D7 stage III-V gametocytes, alamarBlue, 72 h; max response: stronger effect = lower value
Outline: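 Using 20,000 stage III–V 3D7 gametocytes per well, compounds were incubated 72 h under 37 °C/5% CO2. Viability was then assessed by 24 h alamarBlue reduction, measured fluorometrically at 525/598 nm.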

[14] = qHTS assay for cell viability of HEK293 cells (AID 743288); settings: ATP luminescence (CellTiter-Glo), 18 h; max response: stronger effect = lower value; further: on the % scale 0 is the no-effect control and ±100 the full control effect; nearly all actives have a fitted effect of over 50% in size
Outline: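 Parental HEK293 cells, 2,000 per well, preincubated at least 5 h at 37 C, then exposed to compounds in DMSO for 18 h at 37 C. Viability by CellTiter-Glo ATP luminescence after 30 min at room temperature.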

[15] = qHTS assay for cell viability of the p53RE-bla HCT-116 cell line (AID 743292); further: on the % scale 0 is the no-effect control and ±100 the full control effect; nearly all actives have a fitted effect of over 55% in size
Outline: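 Luminescent ATP quantitation (CellTiter-Glo) served as the viability read-out; reagent was added after 16 h compound exposure at 37 C and read after 30 min at room temperature. Cells: p53RE-bla HCT-116, 4,000 per well.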

[16] = qHTS for small molecule inhibitors of Yes1 kinase: Counter Assay (AID 686950);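 further: no kinase present so only ADP-Glo detection of a fixed ADP amount is tested; luminescence from ADP-Glo reporting ADP in a fixed ATP and ADP mixture; 0% = DMSO wells with ATP plus ADP and -100% = ATP-only wells without ADP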
Outline: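 Luminescence read-out from ADP-Glo quantifies a fixed ADP amount (0.02 mM ADP with 0.08 mM ATP) after 60 min at room temperature; signal is normalized between DMSO wells with ATP/ADP and with 0.1 mM ATP alone.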

[17] = target: Tyrosine-protein kinase Yes (Homo sapiens) (UniProt P07947); assay: qHTS for small molecule inhibitors of Yes1 kinase: Primary Screen (AID 686947);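 further: plate controls were DMSO with enzyme for no effect and no-enzyme DMSO wells for full effect; nearly all actives have a fitted effect of over 60% in size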
Outline: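 Yes1 (4 nM) preincubated 20 min with compound, then 60 min room-temperature reaction with 0.1 mM ATP and 0.3 mg/mL poly(E4Y) in pH 7.5 Tris, 10 mM MgCl2. ADP measured by ADP-Glo luminescence, normalised to enzyme/no-enzyme controls.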

[18] = qHTS profiling for inhibitors of Plasmodium falciparum (3D7) proliferation (AID 743322);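 further: infected erythrocytes exposed to compound for 72 h before lysis; 100% = DMSO vehicle wells and 0% = 0.29 µM artemisinin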; settings: P. falciparum 3D7 proliferation, at 28.7 µM (top of the series)
Outline: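 Erythrocytes infected with P. falciparum (0.3% parasitemia, 2.5% hematocrit) incubated with compounds 72 h at 37 C, 5% CO2. Lysis with saponin/Triton buffer containing SYBR Green I, overnight at room temperature in the dark; DNA fluorescence (485/535 nm) normalised to 0.29 uM artemisinin and DMSO.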

[19] = qHTS profiling for inhibitors of Plasmodium falciparum (DD2) proliferation (AID 743323; call rule not given here); settings: at 28.7 µM (top of the series), lower = more inhibition
Outline: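 SYBR Green fluorescence (ex 485, em 535 nm) of lysed cultures gives parasite DNA content; wells normalized to artemisinin (0.29 uM) and DMSO controls. Infected red cells: 0.3% parasitemia, 2.5% hematocrit, 72 h, 37 C.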

Chain of Tyrosine-protein kinase Yes (Homo sapiens) (P07947 whole entry, looked up): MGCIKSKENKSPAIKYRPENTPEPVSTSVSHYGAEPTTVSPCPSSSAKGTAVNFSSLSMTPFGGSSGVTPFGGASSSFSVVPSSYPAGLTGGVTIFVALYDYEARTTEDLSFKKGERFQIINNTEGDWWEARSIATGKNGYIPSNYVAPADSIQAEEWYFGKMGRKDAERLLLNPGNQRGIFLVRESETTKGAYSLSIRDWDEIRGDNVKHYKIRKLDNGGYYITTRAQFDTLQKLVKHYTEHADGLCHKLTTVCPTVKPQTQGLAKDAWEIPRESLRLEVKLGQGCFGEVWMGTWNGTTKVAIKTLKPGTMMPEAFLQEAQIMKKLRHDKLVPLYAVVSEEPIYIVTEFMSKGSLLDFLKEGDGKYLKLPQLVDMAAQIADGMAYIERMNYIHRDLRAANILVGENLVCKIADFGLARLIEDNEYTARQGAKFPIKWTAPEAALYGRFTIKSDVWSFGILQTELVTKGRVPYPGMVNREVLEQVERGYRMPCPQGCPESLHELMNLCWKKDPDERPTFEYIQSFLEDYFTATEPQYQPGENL
Chain of Arylsulfatase A (Homo sapiens) (P15289 whole entry, looked up): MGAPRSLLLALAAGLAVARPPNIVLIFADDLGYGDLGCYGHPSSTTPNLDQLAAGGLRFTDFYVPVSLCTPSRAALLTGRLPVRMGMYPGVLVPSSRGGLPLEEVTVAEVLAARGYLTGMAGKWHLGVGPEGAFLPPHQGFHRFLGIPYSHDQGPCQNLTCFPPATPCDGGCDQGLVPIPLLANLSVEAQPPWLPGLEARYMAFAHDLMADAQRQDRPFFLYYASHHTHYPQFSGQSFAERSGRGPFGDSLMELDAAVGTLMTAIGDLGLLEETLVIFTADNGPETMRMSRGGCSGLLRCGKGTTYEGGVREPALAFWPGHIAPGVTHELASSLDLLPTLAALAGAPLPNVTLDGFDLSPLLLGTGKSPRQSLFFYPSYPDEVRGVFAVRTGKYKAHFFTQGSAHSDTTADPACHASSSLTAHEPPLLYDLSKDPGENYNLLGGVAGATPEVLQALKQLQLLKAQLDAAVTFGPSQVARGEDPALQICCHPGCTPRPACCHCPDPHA
Chain of Peroxisome proliferator-activated receptor alpha (Homo sapiens) (Q07869 whole entry, looked up): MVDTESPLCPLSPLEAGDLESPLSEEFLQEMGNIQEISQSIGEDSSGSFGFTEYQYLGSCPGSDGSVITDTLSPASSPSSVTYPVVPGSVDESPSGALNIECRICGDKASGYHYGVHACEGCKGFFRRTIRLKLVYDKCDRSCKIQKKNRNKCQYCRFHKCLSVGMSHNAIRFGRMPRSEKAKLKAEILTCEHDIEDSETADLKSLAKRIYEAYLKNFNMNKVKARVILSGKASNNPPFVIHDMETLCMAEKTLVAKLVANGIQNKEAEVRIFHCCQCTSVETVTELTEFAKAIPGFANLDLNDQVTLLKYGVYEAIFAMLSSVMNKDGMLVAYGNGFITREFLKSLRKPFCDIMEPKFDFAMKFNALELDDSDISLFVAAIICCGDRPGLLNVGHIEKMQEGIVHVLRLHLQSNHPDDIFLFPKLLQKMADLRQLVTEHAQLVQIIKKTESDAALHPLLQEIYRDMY
Chain of Nuclear receptor ROR-gamma (Homo sapiens) (P51449 whole entry, looked up): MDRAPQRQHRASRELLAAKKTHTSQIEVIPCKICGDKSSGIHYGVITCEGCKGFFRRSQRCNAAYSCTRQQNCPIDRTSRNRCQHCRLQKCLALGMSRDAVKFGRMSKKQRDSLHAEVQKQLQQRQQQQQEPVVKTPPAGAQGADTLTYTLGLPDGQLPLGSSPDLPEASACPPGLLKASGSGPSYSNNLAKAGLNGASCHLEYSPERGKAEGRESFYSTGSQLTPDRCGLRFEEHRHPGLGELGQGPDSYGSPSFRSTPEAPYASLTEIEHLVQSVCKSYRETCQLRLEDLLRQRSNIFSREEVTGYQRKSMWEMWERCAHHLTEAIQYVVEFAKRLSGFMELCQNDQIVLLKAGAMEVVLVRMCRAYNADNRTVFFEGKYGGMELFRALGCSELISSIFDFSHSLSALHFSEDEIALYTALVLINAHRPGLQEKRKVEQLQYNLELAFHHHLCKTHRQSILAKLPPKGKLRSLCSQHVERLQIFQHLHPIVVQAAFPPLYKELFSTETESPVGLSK
T1 sequence (P35557 whole entry, looked up): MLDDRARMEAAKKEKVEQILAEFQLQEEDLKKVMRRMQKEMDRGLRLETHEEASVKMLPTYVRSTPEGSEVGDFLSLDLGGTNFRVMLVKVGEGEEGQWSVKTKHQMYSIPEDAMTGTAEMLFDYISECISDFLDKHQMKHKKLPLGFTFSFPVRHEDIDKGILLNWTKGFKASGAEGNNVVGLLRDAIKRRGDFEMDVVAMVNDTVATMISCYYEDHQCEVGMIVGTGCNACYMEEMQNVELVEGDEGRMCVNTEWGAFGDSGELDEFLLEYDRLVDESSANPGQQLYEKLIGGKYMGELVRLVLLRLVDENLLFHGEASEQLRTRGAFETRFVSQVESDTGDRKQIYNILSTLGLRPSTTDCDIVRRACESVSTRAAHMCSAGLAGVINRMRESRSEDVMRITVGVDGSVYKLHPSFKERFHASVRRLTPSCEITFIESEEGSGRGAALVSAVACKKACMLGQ
T1 sequence (Q14397 whole entry, looked up): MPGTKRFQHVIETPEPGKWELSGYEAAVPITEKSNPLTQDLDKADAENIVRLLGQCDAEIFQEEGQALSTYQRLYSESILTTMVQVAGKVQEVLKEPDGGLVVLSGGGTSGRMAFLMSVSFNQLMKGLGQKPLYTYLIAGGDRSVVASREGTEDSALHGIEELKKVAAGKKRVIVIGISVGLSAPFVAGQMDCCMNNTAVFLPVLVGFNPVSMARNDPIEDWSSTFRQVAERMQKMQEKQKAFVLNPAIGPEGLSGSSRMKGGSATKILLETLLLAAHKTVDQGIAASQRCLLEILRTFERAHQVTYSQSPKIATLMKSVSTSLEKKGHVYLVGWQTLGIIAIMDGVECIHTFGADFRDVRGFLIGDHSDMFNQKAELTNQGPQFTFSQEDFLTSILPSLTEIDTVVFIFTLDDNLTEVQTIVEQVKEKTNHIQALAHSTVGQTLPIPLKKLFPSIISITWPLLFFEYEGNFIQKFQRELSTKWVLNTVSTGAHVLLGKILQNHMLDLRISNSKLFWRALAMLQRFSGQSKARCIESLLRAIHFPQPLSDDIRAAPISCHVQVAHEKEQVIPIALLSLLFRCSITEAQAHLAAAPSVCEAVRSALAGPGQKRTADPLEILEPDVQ

Nc1ccn([C@H]2CC[C@@H](CO)O2)c(=O)n1
inactive: max response [1] -1.99% and 0.814% | Potency [2] | Potency [3] | outcome [4] | outcome [5] | Potency [6] | outcome [7] | Potency [8] | max response [9] -1.33% and -0.56% | Potency [10] | Potency [11] | Potency [12] | max response [13] -9.19% and 7.53% | max response [14] 3.55% and 2.55% | Potency [15]

CC(C)NCC(O)c1ccc(O)c(O)c1 (stereo unspecified)
inactive: max response [1] -1.03% and -0.0809% | Potency [2] | outcome [4] | outcome [5] | Potency [6] | outcome [7] | Potency [8] | max response [9] 0.482% and -3.43% | Potency [10] | Potency [11] | Potency [12] | max response [13] -2.95% | max response [14] 0.858% and -11.4% | Potency [15]

O=c1[nH]cc(F)c(=O)[nH]1
inactive: max response [1] -2.48% | Potency [2] | outcome [5] | Potency [6] | outcome [7] | Potency [8] | max response [9] -3.42% | Potency [10] | Potency [11] | Potency [12] | max response [13] 14.8% and 3.27% | max response [14] -0.211% | Potency [15]

NS(=O)(=O)c1cc2c(cc1Cl)NCNS2(=O)=O
inactive: max response [1] -0.533% and -1.17% | Potency [2] | outcome [4] | outcome [5] | Potency [6] | outcome [7] | Potency [8] | max response [9] 0.152% and 15.5% | Potency [10] | Potency [11] | Potency [12] | max response [13] 6.34% and 16.2% | max response [14] -3.61% and 2.79% | Potency [15]

Cc1cn([C@H]2C[C@H](N=[N+]=[N-])[C@@H](CO)O2)c(=O)[nH]c1=O
inactive: max response [1] 0.0124% and -0.27% | Potency [2] | outcome [16] | outcome [4] | outcome [5] | Potency [6] | outcome [7] | Potency [8] | max response [9] -2.6% | Potency [10] | Potency [11] | Potency [12] | max response [13] 21.9% and 0.942% and 16% | max response [14] -21.7% | Potency [15]

CC(C)(Oc1ccc(C2CC2(Cl)Cl)cc1)C(=O)O (stereo unspecified)
active: Potency [1] 14.1 µM
inactive: outcome [4] | outcome [5] | Potency [6] | outcome [7] | max response [9] 10.6% | Potency [10] | Potency [11] | Potency [12] | max response [13] 2.49% and 6.24% | max response [14] -8.57% | Potency [15]

COc1ccc(CCN(C)CCCC(C#N)(c2ccc(OC)c(OC)c2)C(C)C)cc1OC (stereo unspecified)
inactive: Potency [17] | outcome [16] | outcome [5] | Potency [6] | outcome [7] | Potency [8] | max response [9] -18% | Potency [10] | Potency [11] | Potency [12] | max response [14] 0.749% | Potency [15]

Cn1ccc2cc3c(cc21)CCN3C(=O)Nc1cccnc1
25%: remaining parasite growth % (stronger effect = lower value) [18]
23%: activity, percent of control [19]
inactive: Potency [17] | outcome [16] | outcome [4] | outcome [5] | Potency [10] | Potency [11] | Potency [12] | max response [13] 16% and 23.5%

Cn1c(=O)c2c(ncn2C)n(C)c1=O
inactive: max response [1] -7.69% and -2.94% | Potency [2] | outcome [4] | outcome [5] | Potency [6] | outcome [7] | Potency [8] | max response [9] 6.29% and 2.32% | Potency [10] | Potency [11] | Potency [12] | max response [13] -4.77% and 11.8% | max response [14] 0.413% and -8.15% | Potency [15]

COc1cc2c(c(OC)c1OC)-c1ccc(OC)c(=O)cc1[C@@H](NC(C)=O)CC2
inactive: max response [1] -2.35% and 0.0679% and 8.6% | Potency [3] | outcome [4] | outcome [5] | Potency [6] | outcome [7] | Potency [8] | max response [9] -19.8% and 13.5% and -10.8% | Potency [10] | Potency [11] | Potency [12] | max response [13] -10.9% and -1.99% | max response [14] -13.3% and -14.4% and -4% | Potency [15]

N[C@@H](Cc1c[nH]c2ccc(O)cc12)C(=O)O
inactive: max response [1] -1.51% | Potency [3] | outcome [4] | outcome [5] | Potency [6] | outcome [7] | max response [9] -3.27% | Potency [10] | Potency [11] | Potency [12] | max response [13] -0.101% and -5.53% | max response [14] 3.87% | Potency [15]

CCC1(c2ccccc2)C(=O)NCNC1=O
inactive: max response [1] -5.03% and -3.26% | Potency [2] | Potency [3] | outcome [4] | outcome [5] | Potency [6] | outcome [7] | Potency [8] | max response [9] 3.8% and 3.23% | Potency [10] | Potency [11] | Potency [12] | max response [13] 16.7% and 25% | max response [14] -2.05% and -6.21% | Potency [15]
